# Experimental data taken from the supplement of paper PMC4723716.
# ± gives the uncertainty stated by the source. In all, about 9,900 compounds were measured (“viability index relative to DMSO control”: median about 1, lowest 2% from about 0.85 on). Many of the other results were omitted from the sample, so the lowest values are more common in it than they were.
# Test system: Plasmodium falciparum NF54 stage V gametocytes
# Experiment: viability index relative to DMSO control (fraction); higher = less gametocyte killing
# Conditions: 2.5 µM, incubation time: 72 h
# Summary of the method: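 Compound at 2.5 µM was incubated for 72 hr at 37°C under low oxygen with P. falciparum NF54 stage V gametocytes (0.75% gametocytemia, 1.25% hematocrit, 10 µl, serum-free screening medium) in 1,536-well plates. Staining used 3 µl of 2.5 µM MitoTracker Red CMXRos plus 0.13% saponin for one to two hours, and red particles of 20–70 µm2 were counted in one imaged field per well. Each viability index is that count relative to the plate mean of solvent-only wells.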
# [1] = library set: Broad Institute DOS
# [2] = library set: Broad Institute Blood Stage
Compound,viability index [1],viability index [2]
N#Cc1cccc(-c2ccc3c(c2)[C@H]2[C@H](CCN2S(=O)(=O)c2ccc(F)cc2)[C@H](CO)N3)c1,1.09 ± 0.017,
N#C[C@@H]1[C@@H](c2ccccc2C2=CCCCC2)[C@H](CO)N1S(=O)(=O)c1ccccc1,1.05 ± 0.1,
N#Cc1cccc(-c2ccc([C@@H]3[C@@H](CO)N4CCCCN(Cc5ccccc5F)C[C@H]34)cc2)c1,0.889 ± 0.028,
C[C@H](CO)N1C[C@H](C)[C@@H](CN(C)S(=O)(=O)c2ccccc2F)Oc2ncc(/C=C/c3ccccc3)cc2C1=O,1.05 ± 0.049,
COc1ccc(S(=O)(=O)Nc2ccc3c(c2)C(=O)N([C@H](C)CO)C[C@H](C)[C@@H](CN(C)S(=O)(=O)c2ccc(Cl)cc2)OCCCC[C@@H](C)O3)cc1,1.02 ± 0.05,
COc1cccc(S(=O)(=O)N2CCCCN3[C@H](CO)[C@H](c4ccc(C#CCC(C)C)cc4)[C@H]3C2)c1,0.6428 ± 0.0032,
O=C(O)[C@H]1[C@H](CO)[C@H]2Cn3c(ccc(C4=CCCCC4)c3=O)[C@H]2N1Cc1ccc2c(c1)OCO2,1.01 ± 0.026,
O=S(=O)(c1ccccc1)N1CCCCN2[C@H](CO)[C@@H](c3ccc(C#CC4CCCC4)cc3)[C@H]2C1,1.03 ± 0.056,
COCC#Cc1ccc([C@@H]2[C@@H](CO)N3C(=O)CN(C(=O)Nc4ccccc4F)C[C@@H]23)cc1,1.02 ± 0.025,
O=C(C[C@H]1CC[C@@H](NC(=O)C2CC2)[C@H](CO)O1)Nc1ccccc1,0.839 ± 0.19,
C[C@@H]1CN([C@@H](C)CO)C(=O)c2ccccc2-c2ccccc2CO[C@@H]1CN(C)Cc1ccc(Oc2ccccc2)cc1,0.871 ± 0.0091,
C/C=C/c1cccc(-c2nc(C(=O)Nc3nccs3)cc3c2[C@@H](CCO)N(C(=O)NC(C)C)C3)c1,0.867 ± 0.035,
CO[C@H](CN(C)C(=O)c1cnccn1)[C@H](C)CN([C@H](C)CO)S(=O)(=O)c1ccccc1,0.948 ± 0.067,
C[C@H]1CN([C@@H](C)CO)S(=O)(=O)c2ccc(-c3ccncc3)cc2O[C@H]1CN(C)S(C)(=O)=O,1.023 ± 0.0035,
COc1ccc(CN(C)C[C@@H]2OCc3cnnn3CCCC(=O)N([C@@H](C)CO)C[C@@H]2C)cc1,1.012 ± 0.0093,
COc1cccc(S(=O)(=O)N2CCCCN3[C@@H](CO)[C@H](c4ccc(C#CCC(C)C)cc4)[C@@H]3C2)c1,1.01 ± 0.053,
N#C[C@H]1[C@@H](c2ccccc2-c2ccc(F)cc2)[C@@H](CO)N1C(=O)Cc1cccnc1,1.15 ± 0.046,
O=C(Nc1ccc(F)cc1)N1CC(=O)N2[C@H](C1)[C@H](c1ccc(C#Cc3cccnc3)cc1)[C@@H]2CO,1.08 ± 0.07,
COc1ccccc1NC(=O)N1C[C@@H]2N[C@H](C1)[C@@H]2c1ccc(/C=C/c2ccccc2)cc1,0.571 ± 0.027,
C[C@H](CO)N1C[C@H](C)[C@@H](CN(C)Cc2ccc(Oc3ccccc3)cc2)OCc2ccccc2-c2ccccc2C1=O,0.801 ± 0.016,
C[C@H](CO)N1C[C@H](C)[C@@H](CN(C)Cc2cccc(C(=O)Nc3ccccc3N)c2)OCc2ccccc2-c2c(n(C)c3ccccc23)C1=O,0.887 ± 0.053,
COc1ccc(S(=O)(=O)N(C)C[C@H]2OCCCC[C@H](C)Oc3ccc(NC(=O)Cc4ccccc4)cc3C(=O)N([C@H](C)CO)C[C@H]2C)cc1,0.9061 ± 0.001,
CN1CCN(C(=O)c2cc3c(c(-c4cccc(C5=CCCC5)c4)n2)[C@@H](CCO)N([S@](=O)C(C)(C)C)C3)CC1,0.991 ± 0.024,

Compound,viability index [1],viability index [2]
CC(C)NC(=O)Nc1cccc2c1O[C@@H](CN(C)C(=O)Nc1ccccc1)[C@@H](C)CN([C@@H](C)CO)C2=O,1.04 ± 0.011,
C[C@@H]1CN([C@H](C)CO)C(=O)c2ccccc2-c2ccccc2CO[C@@H]1CN(C)Cc1ccc(Oc2ccccc2)cc1,1.028 ± 0.0055,
COc1ccc2c3c([nH]c2c1)[C@@H](CO)N(C[C@]31CCN(CC1)C(=O)Nc1ccccc1)S(C)(=O)=O,0.99 ± 0.15,
CCCC(=O)N1C[C@@]2(C1)CN([C@@H](CO)c1c2c2ccc(OC)cc2n1C)C(=O)Nc1cccc(F)c1,0.997 ± 0.13,
C[C@H]1CN([C@@H](C)CO)C(=O)c2ccccc2-c2ccccc2CO[C@H]1CN(C)Cc1ccccc1C(F)(F)F,0.726 ± 0.14,
CN(C)C(=O)c1ccc(-c2ccc([C@H]3[C@@H]4CN(Cc5ccccc5Cl)C[C@H]3N4)cc2)cc1,0.846 ± 0.021,
COc1cccc(S(=O)(=O)N(C)C[C@@H]2OCc3ccccc3-c3c(n(C)c4ccccc34)C(=O)N([C@H](C)CO)C[C@@H]2C)c1,0.826 ± 0.058,
COc1ccc(S(=O)(=O)Nc2ccc3c(c2)C(=O)N([C@H](C)CO)C[C@@H](C)[C@H](CN(C)S(=O)(=O)c2ccc(Cl)cc2)OCCCC[C@@H](C)O3)cc1,0.887 ± 0.072,
C[C@H](CO)N1C[C@H](C)[C@@H](CN(C)C(=O)c2ccccc2)Oc2ncc(C#Cc3ccccc3)cc2C1=O,0.963 ± 0.029,
O=C(CC1CC1)N1CC(=O)N2[C@H](C1)[C@H](c1ccc(C#Cc3cccc(F)c3)cc1)[C@@H]2CO,0.974 ± 0.063,
Cc1ccc(S(=O)(=O)N(C)C[C@H]2Oc3cc(C#CC4CCCC4)ccc3S(=O)(=O)N([C@H](C)CO)C[C@H]2C)cc1,0.8771 ± 0.0037,
COc1cccc(S(=O)(=O)N(C)C[C@@H]2Oc3ncc(C#Cc4ccc(OC)c(OC)c4)cc3C(=O)N([C@H](C)CO)C[C@@H]2C)c1,,1.01 ± 0.04
C[C@@H]1C/C=C/C[C@H](c2cccc(Cl)c2)NC(=O)[C@@H](Cc2ccccc2)N(C)C(=O)c2ccccc2O1.C[C@@H]1C/C=C\C[C@H](c2cccc(Cl)c2)NC(=O)[C@@H](Cc2ccccc2)N(C)C(=O)c2ccccc2O1,0.9516 ± 0.0088,
C[C@@H]1CN([C@@H](C)CO)C(=O)c2cccc(NC(=O)c3nc4ccccc4s3)c2O[C@H]1CN(C)C(=O)Nc1ccc(C(F)(F)F)cc1,,0.811 ± 0.058
CNC(=O)C[C@@H]1CC[C@@H]2[C@@H](COc3ccc(NC(=O)c4ccccc4F)cc3C(=O)N2C)O1,1.13 ± 0.083,
C[C@@H]1CN([C@H](C)CO)C(=O)c2ccccc2-c2ccccc2CO[C@@H]1CN(C)Cc1ccccc1C(F)(F)F,0.806 ± 0.11,
O=C(Nc1ccc(F)cc1)N1CC(=O)N2[C@H](CO)[C@H](c3ccc(-c4cccc(F)c4)cc3)[C@H]2C1,1.05 ± 0.019,
COc1ccc2c3c([C@H](CO)N(C[C@]33CN(C3)S(=O)(=O)c3cn(C)cn3)C(=O)Nc3ccc(F)cc3)n(C)c2c1,1.114 ± 0.0043,
O=S(=O)(c1ccccc1)N1CCCCN2[C@H](C1)[C@@H](c1ccc(C#CC3CCCC3)cc1)[C@@H]2CO,0.907 ± 0.07,
C[C@H](CO)N1C[C@H](C)[C@H](CN(C)C(=O)NC2CCCCC2)OCc2ccccc2-c2ccccc2C1=O,1.03 ± 0.03,
COc1ccc2c3c([nH]c2c1)[C@@H](CO)N(Cc1ccc(Cl)cc1)C[C@]31CCN(Cc2nccs2)CC1,0.814 ± 0.015,
COc1ccc2c3c([C@@H](CO)N(Cc4cc(OC)cc(OC)c4)C[C@]33CN(C3)C(=O)CN3CCOCC3)n(C)c2c1,0.879 ± 0.02,
COc1ccc(S(=O)(=O)Nc2ccc3c(c2)C(=O)N([C@@H](C)CO)C[C@H](C)[C@H](CN(C)S(=O)(=O)c2ccc(Cl)cc2)OCCCC[C@@H](C)O3)cc1,0.953 ± 0.064,

Compound,viability index [1],viability index [2]
CN(C)CC(=O)N1[C@H](C#N)[C@H](c2ccccc2-c2ccccc2F)[C@@H]1CO,1.1 ± 0.066,
COc1ccc(CNC(=O)c2cc3c(c(-c4cccc(-c5ccc(C#N)cc5)c4)n2)[C@H](CCO)N([S@@](=O)C(C)(C)C)C3)cc1,0.977 ± 0.085,
CCc1nc(N2[C@H](CO)[C@H](c3ccccc3-c3ccc(F)cc3)[C@@H]2C#N)sc1C,1.03 ± 0.12,
COc1ccc(-c2ccccc2[C@@H]2[C@@H](CO)N(C(=O)NC(C)C)[C@H]2C#N)cc1,1.1 ± 0.063,
C[C@H]1CN([C@@H](C)CO)C(=O)c2cccc(NS(C)(=O)=O)c2O[C@@H]1CN(C)Cc1ccc(-c2ccccc2)cc1,1 ± 0.078,
CCS(=O)(=O)Nc1ccc2c(c1)C(=O)N(C)C[C@H](OC)[C@H](C)CN(CC1CCCCC1)[C@H](C)CO2,0.995 ± 0.1,
COc1ccc(NC(=O)N(C)C[C@H]2Oc3ccc(NC(=O)Nc4cccc5ccccc45)cc3CC(=O)N([C@H](C)CO)C[C@@H]2C)cc1,0.968 ± 0.027,
C/C=C/c1ccc([C@H]2[C@@H](CO)N(C(=O)C3CC3)[C@H]2CNC(=O)NC(C)C)cc1,0.989 ± 0.018,
COc1ccc2c3c([C@@H](CO)N(C[C@]33CCN(CC3)S(C)(=O)=O)C(=O)CN(C)C)n(C)c2c1,0.956 ± 0.029,
O=C(C[C@H]1CC[C@H]2[C@@H](COC[C@@H](O)CN2Cc2ccc(C(F)(F)F)cc2)O1)N1CCc2ccccc2C1,0.968 ± 0.024,
C[C@H](CO)N1C[C@H](C)[C@@H](CN(C)C(=O)Nc2ccc(C(F)(F)F)cc2)Oc2ccc(NS(=O)(=O)c3ccc(Cl)cc3)cc2CC1=O,0.917 ± 0.088,
O=C(NC[C@@H]1[C@H](c2ccccc2)[C@H](CO)N1Cc1ccccn1)C1CCCC1,0.684 ± 0.14,
O=C(c1ccccc1)N1CC(=O)N2[C@H](CO)[C@H](c3ccc(-c4ccccc4)cc3)[C@@H]2C1,1.02 ± 0.066,
C[C@@H](NC(=O)C[C@H]1C=C[C@@H](NS(=O)(=O)c2cccc(F)c2)[C@H](CO)O1)c1ccccc1,1.17 ± 0.04,
CN1CCN(C(=O)C[C@H]2CC[C@@H]3[C@H](COC[C@H](O)CN3Cc3cccc(-c4ccncc4)c3)O2)CC1,1.08 ± 0.028,
C[C@@H]1CN([C@@H](C)CO)C(=O)CCCn2cc(nn2)CO[C@@H]1CN(C)S(=O)(=O)c1cn(C)cn1,1.07 ± 0.062,
O=C(O)C[C@H]1C[C@H]2c3cc(NC(=O)Nc4ccc(C(F)(F)F)cc4)ccc3O[C@H]2[C@@H](CO)O1,1.06 ± 0.041,
Cc1cccc(S(=O)(=O)N2CC[C@@H]3[C@H](CO)Nc4ccc(-c5ccccc5F)cc4[C@@H]32)c1,1.06 ± 0.03,
COc1ccc(S(=O)(=O)Nc2ccc3c(c2)C(=O)N([C@@H](C)CO)C[C@@H](C)[C@@H](CN(C)S(=O)(=O)c2ccc(Cl)cc2)OCCCC[C@H](C)O3)cc1,0.911 ± 0.031,
CC(C)(C)[S@](=O)N1Cc2cc(C(=O)NCc3ccccc3F)nc(-c3cccc(-c4cncnc4)c3)c2[C@@H]1CCO,0.89 ± 0.056,
CC(C)CC#Cc1ccc([C@H]2[C@@H](CO)N3CCCCN(C(=O)Nc4ccccc4)C[C@@H]23)cc1,1.02 ± 0.057,
